We go through 40 compounds from PubChem BioAssay (NCATS).

In assay [1] the target is Cytochrome P450 3A7 (Homo sapiens) (UniProt P24462). In words: Cytochrome P450 family 3 subfamily A member 7 (CYP3A7) small molecule antagonists: luciferase biochemical qHTS assay (AID 1963596). Further: nearly all actives have a fitted effect of over 40% in size. In short, it runs like this:
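Compounds were screened in qHTS format for interference with CYP3A7 turnover of a proluciferin substrate. Reactions ran 1 h at room temperature after NADPH regeneration solution was added, then luciferin product was detected by luminescence.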

Assay [2] in a line: Cellular viability qHTS for adrenocortical cancer (ACC) cell line SW-13 (AID 1963989). Further: nearly all actives have a fitted effect of over 65% in size.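 On activity (max response): cells grown in serum-free medium with ITS supplement; on the % scale 0 is the no-effect control and ±100 the full control effect.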 As to conditions: SW-13 ACC cells viability, CellTiter-Glo, 48 h; activity (max response): stronger effect = lower value. In short, it runs like this: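 Viability was read as CellTiter-Glo luminescence after 48 h compound treatment (up to 46 uM final) of SW-13 cells grown serum-free; titration curves were fit with a four-parameter logistic model to give IC50 and efficacy.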
In general terms: In qHTS, concentration-response curves come from the screen itself.

A short description of assay [3]: Cellular viability qHTS for adrenocortical cancer (ACC) cell line NCI-H295R (AID 1963990). Further: nearly all actives have a fitted effect of over 60% in size. In short, it runs like this: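 CellTiter-Glo ATP luminescence, read 48 h after compound addition, measured viability of NCI-H295R adrenocortical cells grown serum-free with ITS. Final concentrations spanned up to 46 uM. Data normalized to DMSO and doxorubicin, fitted for IC50 and maximal response.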

The nature of assay [4]: Quantitative highthroughput screen to assess conditional lethalithy of NOMO1 cells grown in RPMI1640 with dialyzed fetal bovine serum (RPMI+ds) (AID 1963877). Further: nearly all actives have a fitted effect of over 30% in size.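 On viability: series mostly up to about 46 µM; 100% = DMSO control wells and 0% = empty wells.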 In short, it runs like this: (§1)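 Each medium arm—HPLM with 10% dialyzed FBS, or RPMI1640 with 5 mM glucose and 10% untreated or dialyzed FBS—was screened against an 11-point, 3-fold compound titration for 48 h at 37 °C, with CellTiter-Glo luminescence as endpoint.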

The nature of assay [5]: Quantitative highthroughput screen to assess conditional lethalithy of NOMO1 cells grown in Human Plasma-Like Medium with dialyzed fetal bovine serum (HPLM+ds) (AID 1963878). Further: nearly all actives have a fitted effect of over 35% in size.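 On viability: 100% = DMSO wells and 0% = empty wells on each plate.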 The gist of the method:
as §1

A short description of assay [6]: Quantitative highthroughput screen to assess conditional lethalithy of P12 Ichikawa cells grown in Human Plasma-Like Medium with dialyzed fetal bovine serum (HPLM+ds) (AID 1963879). Further: nearly all actives have a fitted effect of over 35% in size. On viability: series mostly up to about 46 µM. To be noted: Potency: viability. In short, it runs like this:
as §1

Assay [7] can be described thus: Quantitative highthroughput screen to assess conditional lethalithy of P12 Ichikawa cells grown in RPMI1640 with dialyzed fetal bovine serum (RPMI+ds) (AID 1963880). Further: nearly all actives have a fitted effect of over 35% in size.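 On viability: 100% = DMSO wells and 0% = empty wells on each plate.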 To be noted: Potency: P12-Ichikawa viability. In short, it runs like this:
as §1

The nature of assay [8]: Quantitative highthroughput screen to assess conditional lethalithy of SEM cells grown in Human Plasma-Like Medium with dialyzed fetal bovine serum (HPLM+ds) (AID 1963882). Further: nearly all actives have a fitted effect of over 35% in size. On viability: series mostly up to about 46 µM. In short, it runs like this: as §1
The nature of assay [9]: Quantitative highthroughput screen to assess conditional lethalithy of SEM cells grown in RPMI1640 with unreated serum (RPMI+s) (AID 1963883). Further: nearly all actives have a fitted effect of over 35% in size.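 On viability: 100% = DMSO wells and 0% = empty wells without cells.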 The gist of the method: as §1
Assay [10] is described as follows: Quantitative highthroughput screen to assess conditional lethalithy of SEM cells grown in RPMI1640 with dialyzed fetal bovine serum (RPMI+ds) (AID 1963884). Further: nearly all actives have a fitted effect of over 35% in size.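 On viability: series mostly up to about 46 µM; 100% = DMSO control wells and 0% = empty wells without cells.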 In short, it runs like this:
as §1

A short description of assay [11]: Quantitative highthroughput screen to assess conditional lethalithy of NOMO1 cells grown in RPMI1640 with untreated serum (RPMI+s) (AID 1963876). Further: nearly all actives have a fitted effect of over 35% in size. In short, it runs like this: as §1
Assay [12] is described as follows: Quantitative highthroughput screen to assess conditional lethalithy of P12 Ichikawa cells grown in RPMI1640 with untreated serum (RPMI+s) (AID 1963881). Further: nearly all actives have a fitted effect of over 35% in size.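 On viability: series mostly up to about 46 µM; 100% = DMSO wells and 0% = empty wells without cells.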 As to conditions: Potency: viability. In short, it runs like this: as §1
A short description of assay [13]: Viability qHTS for spleen associated tyrosine kinase inhibitor (SYKi) naive MV4-11 cells (AID 1963823). Further: nearly all actives have a fitted effect of over 40% in size. The gist of the method:
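CellTiter-Glo luminescence, 10 min room-temperature incubation, gave viability. Cells: naive MV4-11 (500/well), treated 72 hr at 37 C, 5% CO2.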

Where “and” joins values, the source holds several entries; their conditions need not be identical. Equal values may be shown once. Records with an inconclusive call do not appear. Unmarked numbers belong to inactive results. Calls of active or inactive are those of the source. The call rests on the fitted dose curve; in most records, active means well fitted curve in the direction sought with a large enough effect; inconclusive means small, poorly fitted or top-dose-only effect, or another doubt; inactive means no such curve, though single readings can be large; an effect the other way counts as inactive or inconclusive.
Potency means the concentration at half of the fitted maximal effect.

Chain of Cytochrome P450 3A7 (Homo sapiens) (P24462 whole entry, looked up): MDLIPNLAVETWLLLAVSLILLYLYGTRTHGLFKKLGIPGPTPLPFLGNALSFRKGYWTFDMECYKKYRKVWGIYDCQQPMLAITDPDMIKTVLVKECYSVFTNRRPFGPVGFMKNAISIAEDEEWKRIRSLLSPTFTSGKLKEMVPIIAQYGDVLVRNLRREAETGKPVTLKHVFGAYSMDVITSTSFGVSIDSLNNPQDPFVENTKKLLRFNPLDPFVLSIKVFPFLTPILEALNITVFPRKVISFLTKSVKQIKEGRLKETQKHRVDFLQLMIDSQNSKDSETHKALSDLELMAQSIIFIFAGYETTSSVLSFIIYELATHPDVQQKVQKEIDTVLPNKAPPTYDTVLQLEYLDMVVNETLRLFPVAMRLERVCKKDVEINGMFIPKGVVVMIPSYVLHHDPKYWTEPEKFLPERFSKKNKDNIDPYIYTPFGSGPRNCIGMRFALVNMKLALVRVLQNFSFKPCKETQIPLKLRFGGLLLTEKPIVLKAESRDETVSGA

For `Cn1c(=O)c2c(ncn2CC(=O)O)n(C)c1=O`, the Potency entry in assay [1] and in assay [3] was “inactive” each time. Further, the activity (max response) in assay [2] was 9.83%.
For the compound `CN/C(=C\[N+](=O)[O-])NCCSCc1csc(CN(C)C)n1`, the Potency result in assay [1] was “inactive”. In assay [2], the activity (max response) was 7.35%.
Take `Oc1cn2c(n1)Nc1ccc(Cl)c(Cl)c1C2`: the Potency entry in [1] and in [3] was “inactive” throughout. Besides, in assay [2], the activity (max response) is 11.3%.
As to `c1ccc2[nH]c(-c3cscn3)nc2c1`, the Potency entry in [1], in [4] and in [3] was “inactive” each time. Besides, the Potency in assay [5] was 8.33 µM (active); in assay [6] it was 9.35 µM (active). The activity (max response) in assay [2] is -9.06% and -18.4%.
On to `COc1c(N2C[C@@H]3CCCN[C@H]3C2)c(F)cc2c(=O)c(C(=O)O)cn(C3CC3)c12`, for which the Potency entry in assay [1] is “inactive”. Besides, the activity (max response) in [2] is -9.27%.
Take `O=c1[nH]cc(F)c(=O)[nH]1`: the Potency result in assay [1] and in assay [3] was “inactive” each time. The Potency in assay [5] is 10.5 µM (active); in assay [6], 8.33 µM (active); in assay [7], 10.5 µM (active); in assay [8], 9.35 µM (active); in assay [9] it was 9.35 µM (active); in assay [10], 10.5 µM (active). Also, in [2], the activity (max response) was -6.36%.
Turning to `CN1CCN(c2c(F)cc3c(=O)c(C(=O)O)cn4c3c2SCC4)CC1`, the Potency entry in assay [1] is “inactive”. In addition, the activity (max response) in assay [2] is -3.92%.
On to `COc1cc(Nc2ncc3c(n2)-c2ccc(Cl)cc2C(c2c(F)cccc2OC)=NC3)ccc1C(=O)O`, for which the Potency result in assay [1] is “inactive”. For the same compound, the Potency in assay [11] is 0.0833 µM (active); in [4], 0.0662 µM (active); in assay [6], 0.0743 µM (active); in assay [12] it was 0.059 µM (active); in assay [2], 31.6 µM (active); in assay [3], 2.24 µM (active).
On to `Cn1cc(S(C)=O)c(=O)c2ccc(F)cc21` (stereo not given), for which the Potency result in assay [1] and in assay [3] was “inactive” each time. In addition, the activity (max response) in assay [2] is 8.71%.
`N[C@H]1CN(c2c(F)cc3c(=O)c(C(=O)O)cn(C4C[C@@H]4F)c3c2Cl)CC12CC2` (stereo not given in full): the Potency entry in assay [1], in assay [4], in [6], in assay [7], in [12] and in assay [9] was “inactive” in each case. Besides, the Potency result in assay [3] was “inactive”. In assay [2], the activity (max response) is 4.52%.
For `CCc1ccc(C(=O)C(C)CN2CCCCC2)cc1` (stereo not given), the Potency in assay [1] was 30.9 µM (active). Besides, the activity (max response) in [2] was -7.06%.
Regarding `N=C(N)N`, the Potency entry in [1] and in assay [3] was “inactive” in each case. Also, in assay [2], the activity (max response) is 4.4%.
In the case of `CCN(CC)CC#CCOC(=O)C(O)(c1ccccc1)C1CCCCC1` (stereo not given), the Potency entry in assay [1], in [4], in assay [5], in [6], in assay [7] and in assay [12] was “inactive” each time. The Potency entry in assay [8] and in [10] was “inactive” in each case.
For the compound `CCCc1cc(C)n(C)c(=O)c1CN(C)C(=O)c1cc(-c2ccc(N3CCN(C(C)C)CC3)nc2)cc2c1cnn2C(C)C`, the Potency result in [13] is “inactive”.
As to `Cc1cc(O[C@@H]2O[C@H](COC(=O)CC(=O)O)[C@@H](O)[C@H](O)[C@H]2O)c(C(C)C)cc1O`, the Potency result in assay [13] was “inactive”.
`CC(=O)OC1C(O)CC2(C)C(CCC3(C)C2CC=C2C4C5(CCC(CO[C@@H]6O[C@H](CO)[C@@H](O)[C@H](O)[C@H]6O)(OC5=O)C4(C)O)C(O)CC23C)C1(C)C` (stereo not given in full): the Potency result in assay [13] was “inactive”.
Regarding `Nc1ncnc2c1c(I)cn2[C@@H]1C[C@H](N)[C@@H](O)[C@H]1O`, in assay [13], the Potency is 2.91 µM (active).
In the case of `C/C(=C\CCC(C)CCO)C(=O)O[C@@H]1[C@@H](O)[C@H](OC2OC=C(C(=O)O)C3CCC(C)(O)C23)O[C@H](CO)[C@H]1O` (stereo not given in full), the Potency entry in assay [13] was “inactive”.
In the case of `CC(=O)N[C@H]1[C@H](O[C@H]2CC[C@@]3(C)C(CC[C@]4(C)C3CC=C3C5CC(C)(C)CC[C@]5(C(=O)O)C(O)C[C@]34C)C2(C)C)O[C@H](CO[C@@H]2O[C@H](C)[C@H](O)[C@H](O)[C@H]2O[C@@H]2OC[C@@H](O)[C@H](O)[C@H]2O)[C@@H](O)[C@@H]1O` (stereo not given in full), the Potency in assay [13] is 3.48 µM (active).
The same measure, in the same setting: as for `C=C1C[C@]23C[C@H]1CC[C@H]2[C@]1(C)CCC[C@@](C)(C(=O)O)[C@H]1[C@@H]3C(=O)O`, the entry is “inactive”; as for `O=C(NS(=O)(=O)c1ccc(Br)s1)c1ccc(Cl)cc1Cl`, 7.31 µM (active).
For `Cc1nc([N+](=O)[O-])cn1-c1ccc([N+](=O)[O-])cc1`, the Potency entry in [1] and in assay [3] was “inactive” each time.
In the case of `O=C(Nc1cnc(Cl)nc1)c1ccc(F)c(F)c1`, the Potency result in assay [13] was “inactive”.
Take `C=C1CCC2(OC1)OC1CC3C4CC=C5CC(O)CC(O[C@@H]6OC[C@H](OC(=O)C(O)C(C)CC)[C@H](O)[C@H]6O[C@@H]6O[C@@H](C)[C@H](O)[C@@H](O)[C@H]6O)C5(C)C4CCC3(C)C1C2C` (stereo not given in full): the viability (% of control) in [13] was 76.1% [at 9.25 µM].
Turning to `CC(C)N=C(N)/N=C(\N)Nc1ccc(Cl)cc1`, the Potency entry in assay [1] and in assay [3] was “inactive” throughout.
For `CN([C@H]1c2cc(OCCCC(F)(F)F)ccc2OC(C)(C)[C@@H]1O)S(C)(=O)=O`, the Potency entry in assay [13] is “inactive”.
Turning to `CC(=O)O[C@@H]1C[C@@H](OC(C)=O)C(C)(C)/C=C/[C@H](C)[C@H](OC(C)=O)[C@@]2(O)C[C@H](C)[C@H](OC(=O)c3ccccc3)[C@@H]2/C=C/1C`, in [13], the Potency is 0.968 µM (active).
In the case of `Oc1c(I)cc(I)c2cccnc12`, the Potency result in [1] is “inactive”. In addition, the Potency in assay [3] was 3.66 µM (active).
Regarding `COCCN(C)Cc1ccc2nc3sc(C(=O)N(C)C4CCCCC4)cn3c2c1`, in [13], the Potency result is “inactive”.
Regarding `C[C@H]1[C@H](C)CC[C@]2(C(=O)O)CC[C@]3(C(=O)O)C(=CCC4[C@@]5(C)CC[C@H](O[C@@H]6O[C@H](C)[C@@H](O)[C@H](O)[C@H]6O)C(C)(C)C5CC[C@]43C)[C@H]12` (stereo not given in full), the Potency result in assay [13] is “inactive”.
`Cc1c(N(C)CS(=O)(=O)O)c(=O)n(-c2ccccc2)n1C`: the Potency entry in [1] and in assay [3] was “inactive” throughout.
As for `Oc1cccc(Nc2ncnc3sc4c(c23)CCCC4)c1`, the Potency in [13] was 4.11 µM (active).
With `Cc1ccc(-c2c(-c3nn(C)c4ncnc(N5CC[C@H](N6CCCCC6)C5)c34)cnn2C)cc1`, the Potency entry in assay [13] is “inactive”.
On to `CC(=O)SC[C@@H](Cc1ccccc1)C(=O)NCC(=O)OCc1ccccc1`, for which the Potency entry in [13] was “inactive”.
In the case of `C=C1/C(=C/C=C2\CCC[C@]3(C)[C@@H]([C@@H](C)OCCC(O)(CC)CC)CC[C@@H]23)C[C@@H](O)C[C@@H]1O`, the Potency entry in [13] was “inactive”.
`Nc1ncn([C@@H]2O[C@H](CO)[C@@H](O)[C@H]2O)c(=O)n1`: the Potency entry in assay [1] and in assay [3] was “inactive” each time.
On to `O=C(O)Cc1cn([C@@H]2O[C@H](CO)[C@@H](O)[C@H](O)[C@H]2O[C@@H]2O[C@H](CO)[C@@H](O)[C@H](O)[C@H]2O)c2ccccc12`, for which the Potency result in [13] was “inactive”.
Regarding `CC(C)C1(O)NC(=O)C(CC2(O)c3ccccc3N3C(=O)C(C)(C)NC32)n2c1nc1ccccc1c2=O` (stereo not given), in [13], the Potency entry is “inactive”.
`C[C@]12CCC[C@](C)(C(=O)O)C1[C@@H](O)[C@@H](O)C13CC(CCC12)C(CO)(O[C@@H]1O[C@H](CO)[C@@H](O)[C@H](O)[C@H]1O)C3` (stereo not given in full): the Potency entry in [13] was “inactive”.
Consider `Cc1ccccc1N1CCN(S(=O)(=O)C[C@]23CC[C@H](C[C@@H]2NC(=O)[C@@H](N)CCS(C)(=O)=O)C3(C)C)CC1`, for which the Potency entry in [13] was “inactive”.
